# From PubChem BioAssay AID720697 (Broad Institute, 2013)
# Measured potencies and affinities stand elsewhere. Records with an inconclusive call do not appear. Values without a mark were called inactive.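 How the source made its calls: active means signal loss with fitted half-maximal concentration at or below twice the top valid tested dose in every test run; inconclusive means runs disagree, flat 30 to 70% signal loss, or poor fit; inactive means all runs flat, opposite direction, or potency beyond limit.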
# Test: general mammalian cell viability loss – inhibitor set, cherry-pick, set 2, cytotoxicity control for miR-122 modulator project, dose response (AID 720697);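 further: 0% = median of neutral control wells and -100% = MG132 positive control wells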
# Conditions: HEK293T viability, CellTiter-Glo luminescence, 48 h; series mostly up to 26 µM; activity change, negative = cytotoxicity: at the top concentration
row,Structure (SMILES),"activity change, negative = cytotoxicity"
1,CN(C)CCCNC(=O)C[C@H]1CC[C@H]2[C@@H](COc3ccc(NC(=O)c4ccccc4F)cc3C(=O)N2C)O1,42.9%
2,C[C@@H]1CN([C@@H](C)CO)S(=O)(=O)c2ccc(C#CC3CC3)cc2O[C@@H]1CN(C)C(=O)c1cccc(F)c1,11.4%
3,CN1C(=O)c2cc(NC(=O)c3cccs3)ccc2OC[C@@H]2O[C@@H](CC(=O)NCCN3CCCCC3)CC[C@@H]21,36.2% [at 23.5 µM]
4,CCNC(=O)C[C@H]1CC[C@@H]2[C@H](COc3ccc(NC(=O)c4cccs4)cc3C(=O)N2C)O1,128%
5,COc1cccc(CNC(=O)C[C@@H]2CC[C@@H]3[C@H](COc4ccc(NC(C)=O)cc4C(=O)N3C)O2)c1,74.7%
6,CNC(=O)C[C@@H]1CC[C@@H]2[C@H](COc3ccc(NC(=O)NC(C)C)cc3C(=O)N2C)O1,41.3%
7,N#Cc1cccc(NC(=O)Nc2cccs2)c1,96.1%
8,O=C(CN1CCN(c2nc(-c3ccccc3)cs2)CC1)Nc1ccc2c(c1)OCO2,59.5%
9,N#Cc1ccc(C(=O)Nc2ccc(N3CCN(C(=O)c4ccco4)CC3)cc2)c(F)c1,-30.3% [at 6 µM]
10,Cc1cc(C(=O)N/N=C/c2cc(Br)ccc2OC(=O)c2ccccc2)n[nH]1,-27.6%
11,CCCNC(=O)C[C@H]1CC[C@@H]2[C@@H](COc3ccc(NC(=O)c4ccc5c(c4)OCO5)cc3C(=O)N2C)O1,139% [at 23.5 µM]
12,Cc1nn(C)cc1NC(=O)C[C@@H]1CC[C@H]2[C@@H](COc3ccc(NC(=O)Nc4cccc(Cl)c4)cc3C(=O)N2C)O1,78.7%
13,C/C=C/c1ccc([C@H]2[C@@H](CO)N(C(=O)C3CC3)[C@H]2CN(C)C(=O)CC2CC2)cc1,115%
